The subject of experiment [1] is Human papillomavirus type 1a protein E7 (residues 44-93). The experiment is described as follows: small molecules binding HPV E7 44-93 – biochemical, small-molecule microarray, residues 44-93, 635 nm fluorescence, primary screen (AID 1108).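 Further: E7 fragment applied at 1 µg/mL in TBST for 1 h at 4 C; score combines spot fluorescence with its signal to noise ratio.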 The note with it: fluorescence 635 nm, higher = more signal.
Experiment [2] in a line: hepatitis C replication reporter changes, two-sided – Huh7 cells, luciferase reporter, HCV replication inhibitor project, primary screen (AID 1109).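 Further: huh7 hepatoma cells harbouring a luciferase neomycin HCV replicon reporter; luciferase luminescence as measure of HCV replicon replication; test concentration not given here.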 As to conditions: Huh7 HCV replicon luciferase reporter, 48 h; higher = more signal.
The target in experiment [3] is Left-right determination factor 2 (Homo sapiens) (UniProt O00292). In words: small molecules binding LEFTY2 protein – biochemical, small-molecule microarray, 635 nm fluorescence scan, primary screen (AID 1110). As to conditions: higher = more signal.
Sequence of Left-right determination factor 2 (Homo sapiens) (O00292 whole entry, looked up): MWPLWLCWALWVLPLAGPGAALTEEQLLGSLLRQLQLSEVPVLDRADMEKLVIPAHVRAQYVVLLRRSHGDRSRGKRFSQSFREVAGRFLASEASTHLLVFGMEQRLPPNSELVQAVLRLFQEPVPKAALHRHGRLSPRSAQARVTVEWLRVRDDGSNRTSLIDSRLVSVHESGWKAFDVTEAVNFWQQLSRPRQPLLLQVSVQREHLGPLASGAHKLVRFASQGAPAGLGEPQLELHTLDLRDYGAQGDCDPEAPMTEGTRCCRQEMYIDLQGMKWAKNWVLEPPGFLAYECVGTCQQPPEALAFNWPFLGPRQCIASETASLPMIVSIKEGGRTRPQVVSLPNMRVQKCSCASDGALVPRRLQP
In experiment [4] the target is Calmodulin-1 (Homo sapiens) (UniProt P0DP23). The experiment is described as follows: small molecules binding calmodulin-1 with EGTA – biochemical, small-molecule microarray, Cy5-labelled CALM1, profiling panel (AID 1111).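 Further: labelled calmodulin applied in Tris saline Tween buffer holding calcium plus EGTA and DTT.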 As to conditions: Cy5-CALM1 binding fluorescence, higher = more signal.
Experiment [5] has the same target. The experiment is described as follows: small molecules binding Ca-loaded calmodulin-1 – biochemical, small-molecule microarray, Cy5-labelled CALM1, plus calcium, artefact control for SMM control-protein annotation, profiling panel (AID 1112).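 Further: score merges spot fluorescence with signal to noise from triplicate slides.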 As to conditions: Cy5-CALM1 binding fluorescence, higher = more signal.
Experiment [6] is described as follows: probe aWnt5a binding to arrayed compounds – biochemical, biotinylated probe, 635/667 nm fluorescence, primary screen (AID 1113).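 Further: score merges 667 nm fluorescence intensity with signal-to-noise per printed feature.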 The note with it: small-molecule microarray, higher = more signal.
Experiment [7] is described as follows: probe aShh binding to arrayed compounds – biochemical, biotinylated probe, 635/667 nm fluorescence, primary screen (AID 1114).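 Further: probe is biotin-labelled aShh protein from a stem cell growth factor screen; measures binding of labelled protein to compounds printed on the slide; score merges feature fluorescence at 667 nm with signal-to-noise.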 As to conditions: small-molecule microarray, higher = more signal.
A short description of experiment [8]: probe aNog binding to arrayed compounds – biochemical, biotinylated probe, 635/667 nm fluorescence, primary screen (AID 1115).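 Further: probe is biotinylated aNog protein used at 0.15 µg/mL for 1 h at 4 C; z-score combines 667 nm fluorescence of each spot with its signal to noise.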 As to conditions: small-molecule microarray, higher = more signal.
Experiment [9] deals with Torsin-1A-interacting protein 1 (Homo sapiens) (UniProt Q5JTV8). In words: compound microarray binding of lysate hLAP1 – cell lysate, small-molecule microarray, COS7 lysate, 635/667 nm fluorescence, primary screen (AID 1116). As to conditions: 635 nm fluorescence, higher = more signal.
Sequence of Torsin-1A-interacting protein 1 (Homo sapiens) (Q5JTV8 whole entry, looked up): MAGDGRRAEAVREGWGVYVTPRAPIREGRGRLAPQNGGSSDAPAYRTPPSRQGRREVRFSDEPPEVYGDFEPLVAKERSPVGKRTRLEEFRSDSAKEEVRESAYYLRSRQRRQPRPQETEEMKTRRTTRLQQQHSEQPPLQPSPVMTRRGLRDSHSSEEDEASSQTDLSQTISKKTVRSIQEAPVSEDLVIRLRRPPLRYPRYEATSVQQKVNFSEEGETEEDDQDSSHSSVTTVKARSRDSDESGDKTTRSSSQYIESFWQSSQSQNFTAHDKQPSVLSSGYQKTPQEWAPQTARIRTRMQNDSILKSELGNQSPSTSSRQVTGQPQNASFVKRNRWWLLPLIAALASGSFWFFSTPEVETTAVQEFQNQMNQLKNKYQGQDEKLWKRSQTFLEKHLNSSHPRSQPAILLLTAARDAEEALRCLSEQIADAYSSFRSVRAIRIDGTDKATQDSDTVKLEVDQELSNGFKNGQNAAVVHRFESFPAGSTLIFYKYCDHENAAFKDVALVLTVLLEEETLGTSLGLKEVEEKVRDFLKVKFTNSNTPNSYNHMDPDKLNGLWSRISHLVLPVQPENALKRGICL
Experiment [10] deals with Alpha-bungarotoxin (Bungarus multicinctus) (UniProt P60615). The experiment is described as follows: compounds binding labelled alpha-BTX control protein – biochemical, small-molecule microarray, Alexa647 label, 635/667 nm fluorescence, artefact control for SMM control protein annotation, profiling panel (AID 1117). As to conditions: alpha-BTX-A647 binding fluorescence, higher = more signal.
Sequence of Alpha-bungarotoxin (Bungarus multicinctus) (P60615 whole entry, looked up): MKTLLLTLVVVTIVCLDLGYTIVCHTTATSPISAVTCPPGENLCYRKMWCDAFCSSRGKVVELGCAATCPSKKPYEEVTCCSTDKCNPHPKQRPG

The target of experiment [11] is Albumin (Bos taurus) (UniProt P02769). The experiment is described as follows: compounds binding labelled BSA control protein – biochemical, small-molecule microarray, Alexa647 label, 635/667 nm fluorescence, artefact control for SMM control protein annotation, profiling panel (AID 1118).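 Further: score merges 667 nm emission intensity and signal-to-noise per printed compound spot.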 The note with it: BSA-A647 binding, fluorescence 635 nm, higher = more signal.
Sequence of Albumin (Bos taurus) (P02769 whole entry, looked up): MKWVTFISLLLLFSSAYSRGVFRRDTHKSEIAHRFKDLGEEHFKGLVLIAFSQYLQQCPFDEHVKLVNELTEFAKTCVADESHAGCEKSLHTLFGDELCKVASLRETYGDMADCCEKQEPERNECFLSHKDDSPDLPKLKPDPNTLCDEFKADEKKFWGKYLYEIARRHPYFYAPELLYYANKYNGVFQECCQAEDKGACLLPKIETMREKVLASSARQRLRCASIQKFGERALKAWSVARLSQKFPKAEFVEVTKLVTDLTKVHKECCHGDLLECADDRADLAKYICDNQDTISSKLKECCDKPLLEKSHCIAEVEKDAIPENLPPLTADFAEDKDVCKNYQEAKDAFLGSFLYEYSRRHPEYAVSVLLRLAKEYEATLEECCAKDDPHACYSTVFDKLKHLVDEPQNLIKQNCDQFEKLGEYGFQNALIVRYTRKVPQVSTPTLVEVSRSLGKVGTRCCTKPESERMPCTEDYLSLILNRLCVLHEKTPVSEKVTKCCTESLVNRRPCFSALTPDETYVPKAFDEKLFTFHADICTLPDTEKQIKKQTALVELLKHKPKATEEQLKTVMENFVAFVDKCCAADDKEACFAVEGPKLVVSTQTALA

The nature of experiment [12]: probe aXIP binding to arrayed compounds – biochemical, NeuroSMM set, 635/667 nm fluorescence, primary screen (AID 1119).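 Further: probe is the protein aXip251-270 applied at 1 µg/mL to compound-printed slides; binding of probe to printed compounds measured as 667 nm fluorescence plus signal to noise.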 As to conditions: small-molecule microarray, higher = more signal, called active from +8 up or from −8 down.
Experiment [13] is described as follows: probe aNOTCH3 binding on compound microarray – biochemical, small-molecule microarray, 635/667 nm fluorescence, primary screen (AID 1120).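 Further: probe is a biotin-tagged antibody raised against NOTCH3 rather than NOTCH3 protein; score merges spot fluorescence near 667 nm with spot signal to noise.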 As to conditions: higher = more signal.
The nature of experiment [14]: probe aNOTCH2 binding on compound microarray – biochemical, small-molecule microarray, 635/667 nm fluorescence, primary screen (AID 1121).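 Further: score merges feature fluorescence read at 667 nm with its signal to noise.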 As to conditions: higher = more signal.
The target of experiment [15] is Carbonic anhydrase 2 (Homo sapiens) (UniProt P00918). In words: compounds binding carbonic anhydrase 2 – biochemical, small-molecule microarray, Alexa647-labelled CAII, profiling panel (AID 1122). The note with it: CAII-A647 binding fluorescence, higher = more signal.
Experiment [16] is described as follows: COS7 lysate on small-molecule microarray, probe aHis, 635 nm (AID 1123).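 Further: z-score combines 667nm fluorescence intensity with signal-to-noise per printed compound spot.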 The note with it: COS7 cell lysate, fluorescence, higher = more signal.
Experiment [17] can be described thus: probe aLAP1 signal on lysate-treated microarray – cell lysate, small-molecule microarray, COS7 lysate, primary screen (AID 1124).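 Further: lysate comes from COS7 cells expressing LAP1 and is applied at 0.3 µg/mL; score merges spot fluorescence near 667 nm with signal-to-noise over triplicate slides.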 The note with it: probe aLAP1, fluorescence, higher = more signal.
Experiment [18] concerns Sam68 (KHDRBS1). In words: compounds binding KHDRBS1 protein – biochemical, small-molecule microarray, 635 nm fluorescence, primary screen (AID 1125).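 Further: score merges 667 nm channel intensity with signal to noise over triplicate slides.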 As to conditions: higher = more signal.
In experiment [19] the test system is Chordin-like protein 2 (CHRDL2). In words: compounds binding chordin-like 2 – biochemical, small-molecule microarray, 635 nm fluorescence, primary screen (AID 1126).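 Further: printed compound slides probed with Chrdl2 protein at 4 µg/mL for 1 h at 4 C; score merges 667 nm emission intensity with signal to noise over three replicate slides.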 As to conditions: fluorescence 635 nm, higher = more signal.
In experiment [20] the target is Concanavalin-A (Canavalia ensiformis) (UniProt P02866). The experiment is described as follows: compounds binding concanavalin A lectin – biochemical, small-molecule microarray, Alexa647 label, 635 nm, artefact control for SMM control protein annotation, primary screen (AID 1127).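 Further: z combines 667 nm emission intensity with signal-to-noise across three replicate slides.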 The note with it: ConA-A647 binding fluorescence, higher = more signal.
Sequence of Concanavalin-A (Canavalia ensiformis) (P02866 whole entry, looked up): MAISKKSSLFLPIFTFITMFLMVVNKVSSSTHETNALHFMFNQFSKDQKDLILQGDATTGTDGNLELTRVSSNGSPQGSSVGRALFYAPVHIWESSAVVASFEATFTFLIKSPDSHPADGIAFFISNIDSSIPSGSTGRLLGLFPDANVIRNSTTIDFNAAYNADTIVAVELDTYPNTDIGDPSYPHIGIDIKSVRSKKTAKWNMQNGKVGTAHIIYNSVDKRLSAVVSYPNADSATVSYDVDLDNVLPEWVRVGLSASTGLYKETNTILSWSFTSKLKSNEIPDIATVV

The source made the active and inactive calls.

Take `O=C1N(CCS(=O)(=O)c2ccccc2)Cc2ccccc2C[C@]12N=C(c1ccc(OCCCO)cc1)O[C@@H]2c1ccccc1`: the composite z-score is -0.183 in experiment [1]; 0.947 in experiment [3]; 2.54 in [4]; 0.422 in [5]; 0.122 in [6]; 0.21 in [7]. Besides, the composite z-score in [8] was 1.21; in [9], 1.88; in experiment [10] it was 1.59; in experiment [11], -0.591; in experiment [13] it was 0.567; in [14], 0.189. The composite z-score in experiment [15] came out at 0.396; in [16], 3.41; in [17] it was 1.17; in experiment [18], 1.13; in experiment [19], 1.17; in experiment [20], 1.12. The z-score in experiment [2] was -2.19. Besides, the composite Z-score in experiment [12] is 0.339 (inactive).

Take `CCOC(=O)C1=CC[C@@H](c2ccccc2Cl)N(S(=O)(=O)c2ccc(C)cc2)C1`: the composite z-score is 0.948 in [1]; -0.462 in experiment [3]; 1.52 in experiment [4]; 0.784 in experiment [5]; -0.117 in experiment [6]; -0.167 in experiment [7]. Moreover, the composite z-score in experiment [8] was determined as 1.25; in experiment [9], 1.56; in experiment [10], 0.407; in experiment [11], 0.963; in experiment [13], 0.0738; in experiment [14], 0.145. The composite z-score was 0.563 in experiment [15]; 2.04 in experiment [16]; 0.837 in experiment [17]; 1.06 in [18]; -1.04 in experiment [19]; 1.04 in [20]. The compound also had a z-score in [2] of -2.7. For the same compound, the composite Z-score in [12] is 0.817 (inactive).

Take `COCCOC(=O)N1C(=O)[C@@]2(c3cc(C#CCNC(N)=O)ccc31)[C@H](C(=O)N1CCN(c3ncccn3)CC1)[C@H]1C(=O)O[C@H](c3ccccc3)[C@H](c3ccccc3)N1[C@@H]2c1ccccc1OCCO`: the composite z-score was 1.38 in experiment [1]; 0.877 in [3]; 0.97 in experiment [4]; 0.264 in experiment [5]; 0.0375 in [6]; 0.175 in experiment [7]. Also, the composite z-score in [8] is -0.319; in experiment [9] it was 0.82; in [10], 0.904; in experiment [11] it was 0.413; in [13], 0.209; in [14], 0.0066. The composite z-score turned out to be 0.358 in experiment [15]; 1.08 in experiment [16]; 0.427 in experiment [17]; 1.31 in experiment [18]; 0.867 in experiment [19]; 1.02 in experiment [20]. This compound came in with a z-score in experiment [2] of -1.05. Further, the composite Z-score in experiment [12] was 0.255 (inactive).

Take `CCOC(=O)C1=CCC(C(C)(C)C)N(S(=O)(=O)c2ccc(C)cc2)C1` (stereo not given): the composite z-score in [1] was 1.46; in experiment [3] it was 1.37; in [4], 0.898; in experiment [5], 0.197; in [6] it was 0.0561; in experiment [7], -0.532. The composite z-score in [8] is 0.562; in experiment [9] it was 0.944; in experiment [10] it was 1.5; in experiment [11], 0.815; in [13], 0.34; in experiment [14], -0.0196. In addition, the composite z-score is 0.623 in experiment [15]; 2.45 in experiment [16]; 0.368 in experiment [17]; 1.32 in experiment [18]; 0.825 in experiment [19]; 1.1 in experiment [20]. Moreover, the z-score in experiment [2] is -2.59. In addition, the composite Z-score in [12] is -0.427 (inactive).

For `COc1ccc(NN2C(C(O)c3ccc(OC)c(OCc4ccccc4)c3)C=CC3C(=O)N(C4CCCCC4)C(=O)C32)cc1` (stereo not given), the composite z-score is 1.4 in [1]; -0.167 in [3]; 1.15 in [4]; 0.63 in [5]; 0.135 in [6]; 0.213 in [7]. Further, the composite z-score in experiment [8] is 0.751; in experiment [9] it was 0.637; in [10] it was 1.82; in [11], 0.976; in experiment [13], 0.252; in [14], -0.122. Also, the composite z-score in experiment [15] amounted to 0.274; in [16] it was 2.52; in experiment [17], 0.0516; in [18], 1.24; in experiment [19], 0.275; in experiment [20], 1.11. The z-score in [2] is -1.21. Besides, the composite Z-score in experiment [12] was 0.745 (inactive).

Take `O=C1O[C@@H](c2ccccc2)[C@@H](c2ccccc2)N2[C@@H](c3ccccc3OCCO)[C@]3(C(=O)Nc4ccc(C#CC5(O)CCCCCC5)cc43)[C@@H](C(=O)Nc3nc4ccccc4s3)[C@H]12`: the composite z-score is 1.38 in experiment [1]; 0.628 in experiment [3]; 0.688 in experiment [4]; 0.226 in experiment [5]; -0.0495 in [6]; -0.0685 in [7]. Further, the composite z-score in experiment [8] is -0.0065; in [9] it was 0.367; in experiment [10], 0.744; in experiment [11], 0.663; in experiment [13] it was 0.283; in experiment [14] it was -0.0904. The composite z-score is 0.453 in experiment [15]; 1 in [16]; 0.246 in [17]; 1.02 in [18]; 0.784 in experiment [19]; 0.723 in [20]. Besides, in [2], the z-score is -3.09. In addition, in experiment [12], the composite Z-score is -0.0544 (inactive).

For the compound `COC(=O)[C@@]1(Cc2ccc(OC)cc2)[C@H]2c3cc(C(=O)N4CCCC4)n(Cc4ccccn4)c3C[C@H]2CN1C(=O)c1ccccc1`, the composite z-score in [1] was 1.48; in experiment [3] it was -0.662; in experiment [4] it was 1.42; in experiment [5] it was 0.816; in experiment [6], 0.202; in experiment [7], -0.0069. For the same compound, the composite z-score in experiment [8] is 2.04; in experiment [9], 1.07; in [10], 0.65; in experiment [11] it was 0.939; in [13], 0.277; in experiment [14] it was 0.246. Besides, the composite z-score in [15] is 0.82; in [16], 1.55; in experiment [17], 0.285; in [18], 1.31; in [19] it was -0.761; in [20], 0.906. The same compound showed a z-score in experiment [2] of -1.52. For the same compound, the composite Z-score in [12] was -0.832 (inactive).

Regarding `CCC[C@@H]1C=C(C(=O)O)[C@H](c2ccc(C)cc2)N1S(=O)(=O)c1ccc(C)cc1`, the composite z-score in [1] is 1.36; in experiment [3], -0.442; in experiment [4] it was 0.665; in [5] it was 0.0233; in [6], -0.0819; in experiment [7], 0.0815. Besides, the composite z-score in experiment [8] is 0.582; in [9], 0.959; in experiment [10], 1.45; in experiment [11], 0.972; in [13], 0.195; in experiment [14] it was 0.0029. In addition, the composite z-score in [15] was 0.799; in experiment [16], 2.71; in experiment [17], 0.738; in experiment [18], 1.33; in experiment [19], -0.802; in [20] it was 0.757. In experiment [2], this compound yielded a z-score of 0.641. Further, in experiment [12], the composite Z-score is 0.102 (inactive).

These data come from PubChem BioAssay.
